Experimental findings from PubChem BioAssay AID1345085 (National Center for Advancing Translational Sciences (NCATS), 2018) are described below.

Results filed as inconclusive are left out. Calls of active or inactive are those of the source. Calls come from the whole dose curve; as a rule, active = well fitted cell-killing curve with a large enough effect; inconclusive = small, poorly fitted or top-dose-only effect, or effect the other way; inactive = no such curve, though single readings can be large or run the other way.
Potency is the fitted concentration of half-maximal effect.

The test system of this assay is Es-2. The assay can be described thus: Confirmatory qHTS for gynecologic anti-cancer compounds from libraries of approved drugs and bioactive compounds. Note: nearly all actives have a fitted effect of over 55% in size. Conditions: gynecologic cancer cell panel viability, ATPlite luminescence, 48 h; series mostly up to 57.6 µM. Put shortly: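 ATPlite luminescence read-out of cell viability; IC50 from 11-point 1:3 titrations, 57.5 uM to 0.977 nM, 48 h compound exposure at 37 C, 5% CO2. Cells seeded at 1,000/well 16 h before dosing.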
Background: Quantitative high-throughput screening tests each substance at several concentrations.
Consider `CC[C@@]1(O)C(=O)OCc2c1cc1n(c2=O)Cc2cc3c(CN(C)C)c(O)ccc3nc2-1`, for which the Potency is 0.193 µM (active). `CCCCN(CCCC)C(=O)CN1C[C@H](c2ccc3c(c2)OCO3)[C@@H](C(=O)O)[C@@H]1c1ccc(OC)cc1`: the Potency entry was “inactive”. Consider `O=C(/C=C/c1cccc(S(=O)(=O)Nc2ccccc2)c1)NO`, for which the Potency was 2.98 µM (active). `Cc1csc(NC(=O)c2sc3nc4c(c(C(F)(F)F)c3c2N)CCC4)n1`: the Potency is 2.17 µM (active). Regarding `CC(Oc1cc(-n2cnc3ccc(CN4CCN(C)CC4)cc32)sc1C(N)=O)c1ccccc1C(F)(F)F` (stereo not drawn), the Potency is 3.43 µM (active). Turning to `Cc1ccc(C(=O)Nc2cccc(C(F)(F)F)c2)cc1-c1ccc2nc(NCCN3CCOCC3)ncc2c1`, the Potency is 5.44 µM (active). Turning to `Oc1cn2c(n1)Nc1ccc(Cl)c(Cl)c1C2`, the Potency result is “inactive”.

Take `Cn1cnc2c(F)c(Nc3ccc(Br)cc3Cl)c(C(=O)NOCCO)cc21`: the Potency was 6.85 µM (active). With `CCN(CC)CCCC(C)Nc1ccnc2cc(Cl)ccc12` (stereo not drawn), the Potency result is “inactive”. With `COc1cccc2c1C(=O)c1c(O)c3c(c(O)c1C2=O)C[C@@](O)(C(=O)CO)C[C@@H]3O[C@H]1C[C@H](N)[C@H](O)[C@H](C)O1`, the Potency is 1.72 µM (active). For `CN(C)C(CCOc1cccc2ccccc12)c1ccccc1` (stereo not drawn), the Potency result was “inactive”.

For `Cc1cc(Nc2nc(N[C@@H](C)c3ccc(F)cc3)c(C#N)cc2F)n[nH]1`, the Potency is 21.7 µM (active). Under `CC(C)Oc1ccc2c(=O)c(-c3ccccc3)coc2c1` stands 9.68 µM (active); under `N#CC1(c2cccc(C(=O)Nc3cc(Oc4ccc5nc(NC(=O)C6CC6)sc5n4)ccc3F)c2Cl)CC1`, 5.44 µM (active); under `COc1ccc2c(c1OC)C(=O)O[C@@H]2[C@H]1c2c(cc3c(c2OC)OCO3)CCN1C`, “inactive”. In the case of `CCCCc1oc2ccccc2c1C(=O)c1cc(I)c(OCCN(CC)CC)c(I)c1`, the Potency was 70.8 µM (active). Next, `Cc1cnc(Nc2ccc(OCCN3CCCC3)cc2)nc1Nc1cccc(S(=O)(=O)NC(C)(C)C)c1`: 8.63 µM (active).

For the compound `CC(C)C[C@H](NC(=O)[C@H](CCc1ccccc1)NC(=O)CN1CCOCC1)C(=O)N[C@@H](Cc1ccccc1)C(=O)N[C@@H](CC(C)C)C(=O)[C@@]1(C)CO1`, the Potency is 3.06 µM (active). Take `COc1cccc2c1C(=O)c1c(O)c3c(c(O)c1C2=O)C[C@@](O)(C(=O)CO)C[C@@H]3O[C@H]1C[C@H](N)[C@H](O[C@@H]2CCCCO2)[C@H](C)O1`: the Potency was 7.69 µM (active). Regarding `O=C(CCCCCCC(=O)Nc1ccccc1)NO`, the Potency was 3.06 µM (active). Consider `NS(=O)(=O)OC[C@@H]1C[C@@H](n2ccc3c(N[C@H]4CCc5ccccc54)ncnc32)C[C@@H]1O`, for which the Potency was 1.72 µM (active). With `CC1(C)[C@@H](O)CC[C@]2(C)[C@H]3C(=O)C=C4[C@@H]5C[C@@](C)(C(=O)O)CC[C@]5(C)CC[C@@]4(C)[C@]3(C)CC[C@@H]12`, the Potency result is “inactive”. Next, `O=c1cc(CN2CCOCC2)occ1OCCCCCSc1ccnc2cc(C(F)(F)F)ccc12`: “inactive”.

In the case of `CCCCc1oc2ccc(NS(C)(=O)=O)cc2c1C(=O)c1ccc(OCCCN(CCCC)CCCC)cc1`, the Potency is 24.3 µM (active). On to `CCC1=CC2CN(C1)Cc1c([nH]c3ccccc13)[C@@](C(=O)OC)(c1cc3c(cc1OC)N(C)[C@H]1[C@@](O)(C(=O)OC)[C@H](OC(C)=O)[C@]4(CC)C=CCN5CC[C@]31[C@@H]54)C2` (stereo partly drawn), for which the Potency is 0.376 µM (active).

Take `CCc1c2c(nc3ccc(OC(=O)N4CCC(N5CCCCC5)CC4)cc13)-c1cc3c(c(=O)n1C2)COC(=O)[C@]3(O)CC`: the Potency was 12.2 µM (active). In the case of `CO[C@@]12[C@H](COC(N)=O)C3=C(C(=O)C(C)=C(N)C3=O)N1C[C@@H]1N[C@@H]12`, the Potency entry was “inactive”. Under `Nc1ccccc1NC(=O)c1ccc(CNc2nccc(-c3cccnc3)n2)cc1` stands 2.43 µM (active); under `OCCNC1CCCc2c1[nH]c1ccc(-c3ccccc3)cc21` (stereo not drawn), 19.3 µM (active); under `CN(C[C@@H]1COCCO1)S(=O)(=O)Nc1ccc2ccc3ncc(-c4cnn(C)c4)cc3c(=O)c2c1`, “inactive”. For the compound `COc1cc(N2CCC(N3CCN(C)CC3)CC2)ccc1Nc1ncc(Cl)c(Nc2ccccc2S(=O)(=O)C(C)C)n1`, the Potency is 24.3 µM (active).

`NCCOc1cc(C(=O)Nc2cc(OCCN)c3ccccc3n2)nc(C(=O)Nc2cc(OCCN)c3ccccc3n2)c1`: the Potency entry is “inactive”. Turning to `COc1cc(Nc2ncc3c(n2)-c2ccc(Cl)cc2C(c2c(F)cccc2OC)=NC3)ccc1C(=O)O`, the Potency result is “inactive”.
